Experimental findings from PubChem BioAssay (Tox21) are described below.

Experiment [1] can be described thus: qHTS assay to identify small molecule antagonists of the retinoid acid receptor (RAR) signaling pathway - cell viability counter screen (AID 1159551). Also: nearly all actives have a fitted effect of over 35% in size. The conditions noted are these: C3RL4 cells viability, ATP luminescence (CellTiter-Glo), 6 h; series mostly up to 92.4 µM. Summed up: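 Following overnight attachment, C3RL4 reporter cells received DMSO-dissolved compounds and then retinol (1 uM final). Six hours later at 37 C, ATP content was measured by CellTiter-Glo luminescence.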
Background: In qHTS, concentration-response curves come from the screen itself.

Experiment [2] is described as follows: qHTS assay to identify small molecule antagonists of the retinoic acid receptor (RAR) signaling pathway (AID 1159552; also: nearly all actives have a fitted effect of over 50% in size). The note with it: C3RL4 RARE luciferase reporter, retinol-stimulated, 6 h; series mostly up to 92.4 µM. Summed up:
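Luminescence from a RARE luciferase reporter in C3RL4 cells served as read-out. Cells received compounds together with 1 uM final retinol and incubated 6 hr at 37 C before detection reagent was added for 30 min at room temperature.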

Experiment [3] is described as follows: qHTS assay to identify small molecule agonists of the retinoic acid receptor (RAR) signaling pathway (AID 1159553). The note with it: C3RL4 RARE luciferase reporter, agonist, 6 h; activation: at 73.3 µM (top of the series) unless noted. Summed up: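 Cell line C3RL4, RARE luciferase reporter. Treatment: compounds in DMSO, 6 hr, 37 C, 5% CO2, after overnight plating. Detection: luminescence, 30 min RT after reagent.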

A short description of experiment [4]: qHTS assay to identify small molecule antagonists of the estrogen related receptor (ERR) signaling pathway from Tox21 library - cell viability counter screen (AID 1224834). Also: nearly all actives have a fitted effect of over 30% in size. The conditions noted are these: ERR reporter cells viability, CellTiter-Fluor, 17.5 h; series mostly up to 92.4 µM. The essentials: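 Viability readout (CellTiter-Fluor fluorescence, 30 min at 37 C) multiplexed with the ERR assay; cells treated 17.5 h at 37 C with compounds delivered in DMSO.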

Structures are written as SMILES. Inconclusive results are not listed. The source made the active and inactive calls. Calls follow the shape of the dose curve; as a rule, active = well fitted curve in the direction sought with a large enough effect in the repeat runs; inconclusive = weak or mixed curves; inactive = no such curve, though single readings can be large; an effect the other way counts as inactive or inconclusive.
% is scaled to controls: 0 for no effect and ±100 for the full control effect; potency is read from the fitted curve at half-maximal effect.

As for `OC1CCC(C2CCCCC2)CC1` (centres undefined), the Potency entry in experiment [1], in experiment [2], in experiment [3] and in experiment [4] was “inactive” throughout.
Consider `CNc1ccc([N+](=O)[O-])cc1`, for which the Potency result in experiment [1] and in experiment [2] was “inactive” throughout. For the same compound, in experiment [4], the Potency is 43.4 µM (active).
Take `CCC(=O)OC(=O)CC`: the Potency entry in experiment [1], in experiment [2], in experiment [3] and in experiment [4] was “inactive” each time.
Turning to `CC1(C)CCC[C@]2(C)[C@H]3CCO[C@]3(C)CC[C@@H]12`, the Potency entry in experiment [1], in experiment [2], in experiment [3] and in experiment [4] was “inactive” in each case.
As to `O=[N+]([O-])c1ccc(F)c(Cl)c1`, the Potency result in experiment [1], in experiment [2], in experiment [3] and in experiment [4] was “inactive” in each case.
With `CN(C)Cc1cc(C(C)(C)C)c(O)c(C(C)(C)C)c1`, the Potency result in experiment [1], in experiment [2], in experiment [3] and in experiment [4] was “inactive” throughout.
For the compound `CCCCCCCCCCC[C@@H](C[C@@H]1OC(=O)[C@H]1CCCCCC)OC(=O)[C@H](CC(C)C)NC=O`, the Potency entry in experiment [1], in experiment [2], in experiment [3] and in experiment [4] was “inactive” each time.
Turning to `O=C(O)O`, the activity change, negative = cytotoxicity in experiment [1] was 2.76% [at 8.39 µM] (inactive). In experiment [2], the activity, negative = inhibition was -54.8% [at 8.39 µM] (inactive). Besides, the viability change, negative = cytotoxic in experiment [4] was -2.55% [at 8.39 µM] (inactive).
As to `O[C@@H]([C@H](O)[C@H](O)CBr)[C@H](O)CBr`, the Potency result in experiment [1], in experiment [2], in experiment [3] and in experiment [4] was “inactive” throughout.
On to `COc1ccc2c(c1)c(CC(=O)OC/C=C(\C)CC/C=C(\C)CCC=C(C)C)c(C)n2C(=O)c1ccc(Cl)cc1`, for which the Potency entry in experiment [1], in experiment [2], in experiment [3] and in experiment [4] was “inactive” each time.
As to `CCCC[P+](C)(CCCC)CCCC`, the Potency entry in experiment [1], in experiment [2], in experiment [3] and in experiment [4] was “inactive” throughout.
In the case of `CN1CCCCC1CCN1c2ccccc2Sc2ccc(S(C)=O)cc21` (centres undefined), the Potency result in experiment [1] and in experiment [3] was “inactive” each time.
For the compound `CNC(=O)c1ccccc1Sc1ccc2c(/C=C/c3ccccn3)n[nH]c2c1`, the Potency result in experiment [1] and in experiment [2] was “inactive” each time. Besides, the Potency in experiment [3] is 0.188 µM (active); in experiment [4], 26.6 µM (active).
Take `NC(=O)c1cccc([N+](=O)[O-])c1`: the Potency entry in experiment [1], in experiment [2] and in experiment [4] was “inactive” throughout.
Regarding `COc1cc2nc(N3CCN(C(=O)c4ccco4)CC3)nc(N)c2cc1OC`, in experiment [1], the activity change, negative = cytotoxicity is -9.47% [at 19 µM] (inactive).
For `OC[C@@H](O)[C@@H](O)CO`, the Potency entry in experiment [1], in experiment [2], in experiment [3] and in experiment [4] was “inactive” in each case.
With `Cc1ccc(C(C)C)cc2c(C)ccc1-2`, the Potency result in experiment [1], in experiment [2], in experiment [3] and in experiment [4] was “inactive” each time.
On to `CCCCC(CC)COC(=O)CCCCC(=O)OCc1ccccc1` (centres undefined), for which the Potency entry in experiment [1], in experiment [2], in experiment [3] and in experiment [4] was “inactive” throughout.
Regarding `C#C[C@]1(OC(C)=O)CC[C@H]2[C@@H]3CCC4=C[C@@H](OC(C)=O)CC[C@@H]4[C@H]3CC[C@@]21C`, the Potency entry in experiment [1] and in experiment [3] was “inactive” in each case.
As to `Nc1ccc(C(=O)O)c(O)c1`, the Potency result in experiment [1] and in experiment [3] was “inactive” each time.
Take `C=CCCC(=O)/C=C/C1C(C)=CCCC1(C)C` (centres undefined): the Potency entry in experiment [1], in experiment [2], in experiment [3] and in experiment [4] was “inactive” in each case.
`CCCc1ccc(OCC(=O)N2CCN(C(=O)COc3ccc(CCC)cc3OC)CC2)c(OC)c1`: the Potency result in experiment [1] and in experiment [2] was “inactive” each time.
For `CCCCCC/C=C\CCCCCCCC(=O)O`, the Potency result in experiment [1], in experiment [2], in experiment [3] and in experiment [4] was “inactive” in each case.
Regarding `CCOC(=O)c1ccc(C2CCC(NC[C@H](O)COc3ccc(O)c(NS(C)(=O)=O)c3)CC2)cc1` (some centres undefined), the Potency result in experiment [1] and in experiment [3] was “inactive” in each case. Also, the Potency in experiment [2] was 56.4 µM (active); in experiment [4] it was 63.3 µM (active).
Take `Cc1c(N)cccc1C(F)(F)F`: the Potency result in experiment [1], in experiment [2], in experiment [3] and in experiment [4] was “inactive” throughout.
With `CCCCCCC1CCCC(=O)O1` (centres undefined), the Potency result in experiment [1], in experiment [2], in experiment [3] and in experiment [4] was “inactive” throughout.
As to `COc1c(C)c2c(c(O)c1C/C=C(\C)CCC(=O)OCCN1CCOCC1)C(=O)OC2`, the Potency result in experiment [1], in experiment [2] and in experiment [3] was “inactive” in each case.
For `C#C[C@]1(OC(C)=O)CC[C@H]2[C@@H]3CCC4=C/C(=N/O)CC[C@@H]4[C@H]3CC[C@@]21CC`, the Potency result in experiment [1] and in experiment [3] was “inactive” throughout.
For `CC(C)=CCNc1ncnc2c1ncn2[C@@H]1O[C@H](CO)[C@@H](O)[C@H]1O`, the Potency in experiment [1] was 13.3 µM (active); in experiment [2], 23.7 µM (active).
On to `CCCCCc1ccc(Cl)cc1`, for which the Potency result in experiment [1], in experiment [2], in experiment [3] and in experiment [4] was “inactive” throughout.
As for `C=Cc1ccccc1C=C`, the Potency entry in experiment [1], in experiment [2], in experiment [3] and in experiment [4] was “inactive” each time.
With `O=C1NC(=O)[C@@H]2CC=CC[C@H]12`, the Potency result in experiment [1], in experiment [3] and in experiment [4] was “inactive” in each case.
`CCN(CC)c1ccc2c(-c3ccc(S(=O)(=O)O)cc3S(=O)(=O)[O-])c3ccc(=[N+](CC)CC)cc-3oc2c1`: the Potency is 31.6 µM (active) in experiment [1] and 22.4 µM (active) in experiment [4]. Further, the Potency entry in experiment [3] was “inactive”.
With `CC1(C)CC(O)CC(C)(C)N1`, the Potency result in experiment [1], in experiment [3] and in experiment [4] was “inactive” throughout.
